LASV entry inh: blocks Lassa virus binding to or entry into cells; Lassa virus pseudotype entry inhibition, cell reporter; Potency, µM (series often up to 37.9 µM), inactives show at the highest dose activity change, negative = inhibition, usual class: inhibitors; 1.2% of 300,000 active; AID 540256; calls by dose curve; tested in HEK293 cells; also: potency is read from the fitted curve at half-maximal effect; % is scaled to controls: 0 for no effect and ±100 for the full control effect; nearly all actives have a fitted effect of over 50% in size
Shiga toxin inh: blocks Shiga toxin action in Vero cells. 9.2% of 290,000 active. Vero cells, Shiga toxin protein synthesis inhibition reporter. inhibition, % at 38.7 µM; in the data active = inhibition mostly above about 28%, no sharp cut-off; inactive = mostly below about 43%; also: 0% is about no effect
Cycloheximide cs: counter-screen hit for Shiga toxin inhibitors, cycloheximide | 12% of 300,000 active | max response, % | cell reporter, cycloheximide protein synthesis inhibition counterscreen; in the data active = max response mostly above about 13%, no sharp cut-off; inactive = mostly below about 14%; also: read at 38.3 µM for the half of the compounds with a filed dose; 0% is about no effect
Vaccinia Venus: inhibitors of vaccinia virus (Venus reporter); Vaccinia virus Venus reporter expression, fluorescence; Potency, µM (doses to about 36.5 µM), for inactives: at the top dose activity change, negative = inhibition, most hits filed as inhibitors; 0.46% of 330,000 active; AID 720580; calls by dose curve; tested in A549 cells; also: potency is read from the fitted curve at half-maximal effect; % is scaled to controls: 0 for no effect and ±100 for the full control effect; nearly all actives have a fitted effect of over 30% in size
VACV mCherry inh: vaccinia inhibition (mCherry reporter) | Vaccinia virus mCherry reporter infection, fluorescence | Potency, µM (top dose mostly 36.5 µM), for inactives: top-dose activity change, negative = inhibition, actives largely listed as inhibitors | 0.63% of 310,000 active | AID 720579; calls by dose curve; tested in A549 cells; also: potency is read from the fitted curve at half-maximal effect; % is scaled to controls: 0 for no effect and ±100 for the full control effect; nearly all actives have a fitted effect of over 35% in size
Marburg entry inh: Marburg virus entry inhibition. 1.8% of 300,000 active. Marburg virus pseudotyped entry inhibition, cell reporter. Potency, µM (top dose mostly 37.8 µM), inactives show at the top dose activity change, negative = inhibition, most hits filed as inhibitors; calls by dose curve; tested in HEK293 cells; also: potency is read from the fitted curve at half-maximal effect; % is scaled to controls: 0 for no effect and ±100 for the full control effect
Active calls of the source: *; i = inactive; ? = inconclusive; . = not tested or not shown; + = active, no number; [ ] = another dose, or the depositor's remark. This is one part of a sample in which hits are shown more often than they occur.

SMILES	LASV entry inh	Shiga toxin inh	Cycloheximide cs	Vaccinia Venus	VACV mCherry inh	Marburg entry inh
CCOC(=O)N1CCN(C(=O)CCCn2nc(C)c3sc4ccccc4c3c2=O)CC1	-17%	68*	13	0%	-7%	3%
O=[N+]([O-])c1cccc(/C([O-])=C(/C(=S)Nc2cccc3ccccc23)[n+]2ccccc2)c1	12%[46.1 µM]	64*	27*	-3%	-17%	16%[46.1 µM]
COc1ccc(C=Nc2cccnc2N)cc1	27%[46.1 µM]	.	24*	0%	-14%	8%[46.1 µM]
O=C(N/N=C/c1cccc([N+](=O)[O-])c1)c1cccc2cc[nH]c12	6%	58*	29*	-2%	-4%	30%[46.1 µM]
Cn1nc(C(=O)Nc2cccc(S(=O)(=O)N3CCCCC3)c2)c2ccccc2c1=O	-22%	.	.	-22%	-24%	6.3µM*
COc1ccc(-c2csc(N(CC(C)C)C(=O)c3ccco3)n2)cc1	-51%[46.1 µM]	.	12	-3%	-19%	?
COCc1ccc(CN2CCc3c([nH]c4ccccc34)C2C(C)(C)C)o1 (stereo not drawn)	?	39	21*	-14%	?	?
O=C(Cc1ccccc1)NCCC1=CCCCC1	6%	13	-1	.	.	10%
CC(C)c1nnc(N2C(=O)C(O)=C(C(=O)c3cccs3)C2c2ccccc2)s1 (stereo not drawn)	.	55*	21*	.	.	.
CCCC1c2ccc(C)n2CCN1C(=O)Nc1ccccc1Cl (stereo not drawn)	19%	74*	26*	-1%	.	15%
COc1ccc(-c2nc(-c3ccc(Br)o3)no2)cc1	.	64*	29*	-14%	-19%	.
Cc1ccc(S(=O)(=O)N2CCC(=O)N([C@H](COCc3cccc(C)c3)Cc3ccccc3)CC2)cc1	.	15	17	.	.	.
O=C(COc1ccc(C(=S)N2CCCC2)cc1)Nc1ccc(F)cc1	?	23	8	-22%	-28%	-23%
C=C1CCC(C)C(C)(CCC2=CCOC2=O)C/C=C\C=C/1C(=O)O (stereo not drawn)	.	-8	0	-4%	0%	.
CCNC(=S)Nc1ccc(OCC)cc1	1%	17	-1	-1%	-9%	12%
CCCCOc1ccc(S(=O)(=O)Nc2ccc(-c3ccc(N4CCC(C)CC4)nn3)cc2)cc1	14%[46.1 µM]	.	.	-13%	-20%	.
O=C1c2ccccc2CCC12N=NCC2c1ccccc1 (stereo not drawn)	?	-3	0	.	.	-22%
CC(C)/C=C1\CC/C(=C\c2ccc(N(C)C)cc2)C1=O	2%	77*	35*	1%	i	5%
CC1CCCCN1C(=O)CSc1nnc(-c2ccc(Cl)s2)o1 (stereo not drawn)	6%	88*	28*	-29%	.	28%
Cc1ccc(S(=O)(=O)N2CCC(=O)N(C(COCc3cccc(C)c3)Cc3ccccc3)CC2)cc1 (stereo not drawn)	15µM*	33	-1	?	-22%	?
O=C(Nc1ccc(CN2CCOCC2)cc1)c1cc(Br)ccc1Cl	.	10	3	.	.	.
CCN1CCN(CCOc2ccccc2OCc2ccccc2)CC1	-17%	16	0	.	.	?
CCCOc1ccc(CS[C@@H](CC(=O)O)C(=O)O)cc1	.	.	.	.	.	17%
CC(C)(C)Nc1nc2ccc([N+](=O)[O-])cc2o1	15%[46.1 µM]	35	19*	-17%	i	3%[46.1 µM]
CSc1ccccc1NC(=O)c1cc2ncc(Br)cn2n1	.	94*	18*	.	.	.
SMILES	LASV entry inh	Shiga toxin inh	Cycloheximide cs	Vaccinia Venus	VACV mCherry inh	Marburg entry inh
O=[N+]([O-])c1ccccc1/C=N/OCc1ccccc1	?	104*	31*	-11%	-27%	?
CC(=O)c1ccc(-c2cccc(C3C4C=CCCC4(C)C(=O)N3Cc3ccccc3)c2)cc1 (stereo not drawn)	.	-5	14	.	.	.
COCCN(C(=O)c1snc(C(N)=O)c1N)C(C(=O)NC1CCCCC1)c1ccc(N(C)C)cc1 (stereo not drawn)	.	7	7	.	.	.
O=C(NCC(c1ccco1)N1CCc2ccccc21)c1cccc([N+](=O)[O-])c1 (stereo not drawn)	5.6µM*	.	.	-16%	?	?
COc1cccc(NC(=O)CN2CCSc3ccccc32)c1	?	0	7	-10%	-13%	?
O=c1[nH][nH]cc1C=Nc1ccccc1O	?	-4	-5	-14%	?	?
CN(C)/C=N/C(=S)Nc1ccc(Br)cc1F	?	52*	49*	-13%	.	-27%
CCN(CC)c1ccc(NC(=S)NC(=O)c2cccs2)cc1	.	88*	46*	-21%	-20%	.
C/C(=N\NC(=O)c1cccnc1)c1ccccc1	26%	5	13*	-4%	-12%	?
O=c1[nH]c(=O)n(-c2ccccc2)c2c1C(C(F)(F)F)(C(F)(F)F)N=C(CCC1CCCCC1)N2	11µM*	-12	-2	-14%	i	?
COc1ccccc1NC(=O)Cn1c(=O)n(-c2cccc(C(C)=O)c2)c(=O)c2c3c(sc21)CN(C(C)=O)CC3	.	.	.	11%	-13%	3%[46.1 µM]
COc1cccc([C@@H]2Oc3ccc(OC)cc3C(=O)[C@H]2OC(=O)NCc2ccc3c(c2)OCO3)c1	-2%	84*	64*	.	.	31%
CC(C)=C1SC(N2CCN(c3cccc(Cl)c3)CC2)=NC1=O	6%	2	0	-30%	-17%	0%
c1ccc(-c2cc(-c3nc(-c4cccnc4)no3)c3ccccc3n2)cc1	.	-6	0	.	.	-3%
O=C(CCCc1ccccc1)Nc1cccc([N+](=O)[O-])c1	.	.	44*	.	.	.
O=[N+]([O-])c1ccc(O)c(NC(=S)Nc2ccccc2)c1	2%	45	37*	.	.	16%
Cc1ccc(C(C(=O)NC2CCCC2)N(Cc2ccc3c(c2)OCO3)C(=O)c2snc(C(N)=O)c2N)cc1 (stereo not drawn)	-8%[46.1 µM]	-2	5	1%	i	?
CN(C(=O)c1cc(COc2ccc(F)cc2Cl)on1)C1CCOC1 (stereo not drawn)	.	.	.	-10%	-7%	.
Cc1cc(Br)ccc1OCC(=O)NNC(=O)Cc1ccccc1	5%	-3	-2	.	.	-20%
O=C(OC1Cc2c(O)cc(O)cc2OC1c1cc(O)c(O)c(O)c1-c1c(C2Oc3cc(O)cc(O)c3CC2O)cc(O)c(O)c1O)c1cc(O)c(O)c(O)c1 (stereo not drawn)	.	.	.	-5%	i	.
O=C(O)CCC(=O)NNC(=O)COc1ccc2ccccc2c1Br	?	17	-2	-18%	6%	10%[46.1 µM]
Cc1cccc(NC(=O)CCS(=O)(=O)c2ccccc2)n1	12%[46.1 µM]	54*	24	-5%	-10%	19%[46.1 µM]
O=C(NCC1COc2ccccc2O1)c1cccs1 (stereo not drawn)	22%[46.1 µM]	72*	40*	-2%	-7%	6%[46.1 µM]
COc1nnc(-c2ccc(N3CCCCC3)c(NC(=O)c3ccccc3Cl)c2)c2ccccc12	?	.	.	-16%[7.34 µM]	-14%[7.34 µM]	?
CCCC(=O)NC(c1ccc(C(C)C)cc1)c1ccc2cccnc2c1O (stereo not drawn)	4.5µM*	-10	-2	-29%	?	?
CCCCN1CCc2c([nH]c3ccc(C)cc23)C1=O	?	132*	70*	.	.	23%
COCCCNC(=O)c1c(NC(=O)Cc2coc3cc(C)cc(C)c23)sc2c1CCCC2	-5%[46.1 µM]	.	.	4%	-5%	-15%[46.1 µM]
COc1ccc(NC(=O)COC(=O)c2cc(=O)c3ccccc3o2)cc1OC	11%	.	.	-9%	i	21%
